According to the supplement of paper PMC9254222:
Whole data set: some 1,100 compounds, median “Renilla luciferase signal (cell health) relative to plate median” near 0.97, cut for the highest 2% near 1.6. Many of the other results were omitted from the sample, so the highest values are more common in it than they were.

Tested on: HEK293T (UBE3A T485A transfected, BAR Wnt reporter)
Assay: Renilla luciferase signal (cell health) relative to plate median (fold (linear ratio)); higher = higher Renilla signal
Settings: 24 h
In short: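 Chemicals were robotically dosed at 0.01–100 uM for 24 h onto HEK293T cells, starting four hours after transfection with a BAR firefly luciferase Wnt reporter, TK-Renilla and an expression plasmid. The cells had been plated at 4500 cells/well in DMEM with 10% FBS at 37°C and 5% CO2. Following a Dual-Glo luciferase readout, the firefly/Renilla ratio served as the Wnt activity measure and raw Renilla as the cell health measure, both median-centred on each plate. Each value is the mean of four biological replicates.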

| SMILES | Renilla luciferase signal (concentration: 0.01 uM) | Renilla luciferase signal (concentration: 0.1 uM) | Renilla luciferase signal (concentration: 1 uM) | Renilla luciferase signal (concentration: 10 uM) | Renilla luciferase signal (concentration: 100 uM) |
| --- | --- | --- | --- | --- | --- |
| O=[N+]([O-])/N=C1\NCCN1Cc1ccc(Cl)nc1 [Imidacloprid] | 0.993 | 1.11 | 0.934 | 0.949 | 1.15 |
| N#Cc1c(Cl)cccc1Cl [Dichlobenil] | 0.873 | 0.853 | 1.03 | 0.992 | 1.96 |
| CCCSP(=O)(OCC)Oc1ccc(Br)cc1Cl (stereo not given) [Profenofos] | 0.9 | 0.888 | 0.969 | 1 | 0.894 |
| NCCO.O=C(O)c1nc(Cl)ccc1Cl [Clopyralid-olamine] | 1.41 | 1.18 | 1.06 | 1.2 | 1.53 |
| Cc1ccc(N=C=O)cc1N=C=O [Toluene-2,4-diisocyanate] |  | 0.891 | 0.94 | 1.08 | 0.677 |
| O=C(O)COc1nc(Cl)c(Cl)cc1Cl [Triclopyr] | 0.99 | 0.979 | 0.95 | 1.02 | 1.84 |
| COc1cccc(C(=O)NN(C(=O)c2cc(C)cc(C)c2)C(C)(C)C)c1C [Methoxyfenozide] | 1.37 | 1.1 | 1.05 | 1.04 | 0.685 |
| ClC(Cl)=C(c1ccc(Cl)cc1)c1ccc(Cl)cc1 |  | 0.978 | 1.09 | 1.13 | 1.33 |
| CC(Oc1cccc(Cl)c1)C(=O)O (stereo not given) [Cloprop] | 0.924 | 0.701 | 0.814 | 1.01 | 2.51 |
| CCN(CC)N=O [N-Nitrosodiethylamine] |  | 1.02 | 0.957 | 1.07 | 1.08 |
| CNc1cnn(-c2cccc(C(F)(F)F)c2)c(=O)c1Cl [Norflurazon] | 1.06 | 0.78 | 0.77 | 0.879 | 1.28 |
| O=C(O)c1nc(Cl)ccc1Cl [Clopyralid] | 0.962 | 0.828 | 0.985 | 1 | 1.8 |
| COc1cc(Cl)c(OC)cc1Cl [Chloroneb] | 0.913 | 0.991 | 1.07 | 1.06 | 1.91 |
| CC(C)(C)OOC(C)(C)C [Di-tert-butyl peroxide] |  | 1.07 | 0.922 | 1.09 | 1.12 |
| Cc1[nH]c(=O)n(C(C)(C)C)c(=O)c1Cl [Terbacil] | 0.884 | 0.706 | 0.903 | 0.738 | 1.53 |
| CCOC(=O)COc1cc(-c2nn(C)c(OC(F)F)c2Cl)c(F)cc1Cl [Pyraflufen-ethyl] | 0.786 | 0.651 | 0.92 | 0.846 | 1.17 |
| CC(C)(C)C(=O)C(Oc1ccc(Cl)cc1)n1cncn1 (stereo not given) [Triadimefon] | 1.42 | 0.867 | 0.961 | 1.05 | 0.777 |
| CC(C)(c1ccccc1)c1ccc(O)c(C(C)(C)c2ccccc2)c1 [2,4-Bis(1-methyl-1-phenylethyl)phenol] |  | 0.856 | 0.888 | 1.05 | 1.14 |
| C=CC1(C)OC(=O)N(c2cc(Cl)cc(Cl)c2)C1=O (stereo not given) [Vinclozolin] | 1.03 | 0.904 | 1.09 | 1.28 | 2.37 |
| O=C1c2ccccc2C(=O)N1SC(Cl)(Cl)Cl [Folpet] | 1.08 | 1.03 | 1.08 | 1.17 | 0.0353 |
| CCCN(CC)CC1COC2(CCC(C(C)(C)C)CC2)O1 (stereo not given) [Spiroxamine] | 0.835 | 1.34 | 1.13 | 1.06 | 0.0856 |
| Nc1c(Cl)c(F)nc(OCC(=O)O)c1Cl [Fluroxypyr] | 1.01 | 1.05 | 0.92 | 1.02 | 1.09 |

| SMILES | Renilla luciferase signal (concentration: 0.01 uM) | Renilla luciferase signal (concentration: 0.1 uM) | Renilla luciferase signal (concentration: 1 uM) | Renilla luciferase signal (concentration: 10 uM) | Renilla luciferase signal (concentration: 100 uM) |
| --- | --- | --- | --- | --- | --- |
| CCCCC(CC)COC(=O)c1ccc(C(=O)OCC(CC)CCCC)cc1 (stereo not given) [Bis(2-ethylhexyl) terephthalate] |  | 0.974 | 1.13 | 1.09 | 1.28 |
| N=C(Nc1ccccc1)Nc1ccccc1 [1,3-Diphenylguanidine] |  | 1.03 | 0.989 | 0.895 | 0.887 |
| CN1COCN(Cc2cnc(Cl)s2)C1=N[N+](=O)[O-] [Thiamethoxam] | 1.14 | 1.09 | 1.1 | 0.959 | 2.15 |
| Cc1cccc(N)c1N [2,3-Diaminotoluene] |  | 0.728 | 0.75 | 0.772 | 0.198 |
| O=C(O)c1cc(Oc2ccc(C(F)(F)F)cc2Cl)ccc1[N+](=O)[O-] [Acifluorfen] | 1.17 | 1.25 | 0.942 | 1.02 | 1.67 |
| CCC1(c2ccccc2)C(=O)N=C([O-])NC1=O.[Na+] (stereo not given) [Phenobarbital sodium] |  | 0.831 | 0.817 | 0.777 | 0.914 |
| [N-]=[N+]=[N-].[Na+] [Sodium azide] |  | 1.11 |  |  | 1.29 |
| CCC(C)Nc1c([N+](=O)[O-])cc(C(C)(C)C)cc1[N+](=O)[O-] (stereo not given) [Butralin] | 0.921 | 1.06 | 0.989 | 1.04 | 1.94 |
| [N-]=[N+]=[N-].[Na+] [Sodium Azide] | 1.38 |  | 1.01 | 1.05 |  |
| O=C(Nc1ccccc1)Nc1cnns1 [Thidiazuron] | 1.1 | 1.07 | 1 | 0.921 | 0.135 |
| [Cl-].[Cl-].[Hg+2] [Mercuric chloride] |  | 0.533 | 0.402 | 0.153 | 0.0217 |
| C1=Cc2cccc3cccc1c23 [Acenaphthylene] |  | 0.739 | 0.666 | 0.684 | 0.683 |
| CCOP(=O)(OCC)Oc1cc(C)nc(C(C)C)n1 [Diazoxon] | 1.03 | 0.822 | 0.982 | 0.982 | 1.37 |
| Nc1ccc(/N=N/c2ccccc2)cc1 [4-Aminoazobenzene] |  | 0.476 | 0.565 | 0.351 | 0.181 |
| CC1=NNC(=O)N(/N=C/c2cccnc2)C1 [Pymetrozine] | 0.89 | 0.911 | 0.966 | 0.97 | 1.45 |
| O=S1OCC2C(CO1)C1(Cl)C(Cl)=C(Cl)C2(Cl)C1(Cl)Cl (stereo not given) [Endosulfan] | 1.05 | 1.05 | 1.02 | 1.13 | 1.06 |
| CCOP(=S)(Oc1cnc(C(C)(C)C)nc1)OC(C)C (stereo not given) [Tebupirimfos] | 1.07 | 1.22 | 1.16 | 1.08 | 1.4 |
| CCOc1ccc(C(C)(C)COCc2cccc(Oc3ccccc3)c2)cc1 [Etofenprox] |  | 1.01 | 1.12 | 0.95 | 1.14 |
| CN(C)c1nc(=O)n(C2CCCCC2)c(=O)n1C [Hexazinone] | 0.842 | 0.839 | 0.85 | 0.916 | 1.2 |
| Cc1ccc(/N=C/N(C)/C=N/c2ccc(C)cc2C)c(C)c1 [Amitraz] | 1.29 | 1.17 | 1.06 | 1.21 | 0.0374 |
| CC(C)Oc1cccc(NC(=O)c2ccccc2C(F)(F)F)c1 [Flutolanil] | 0.958 | 0.913 | 0.934 | 0.913 | 1.07 |
| ClC(Cl)c1ccccc1 [Benzal chloride] |  | 1.11 | 0.929 | 1.12 | 1.15 |

| SMILES | Renilla luciferase signal (concentration: 0.01 uM) | Renilla luciferase signal (concentration: 0.1 uM) | Renilla luciferase signal (concentration: 1 uM) | Renilla luciferase signal (concentration: 10 uM) | Renilla luciferase signal (concentration: 100 uM) |
| --- | --- | --- | --- | --- | --- |
| OC(c1ccc(Cl)cc1)(c1cncnc1)c1ccccc1Cl (stereo not drawn) [Fenarimol] | 1.21 | 0.875 | 0.953 | 0.942 | 0.199 |
| O=C(NC(=O)c1c(F)cccc1F)Nc1ccc(OC(F)(F)C(F)OC(F)(F)F)c(Cl)c1 (stereo not given) [Novaluron] | 1.08 | 0.982 | 0.998 | 0.935 | 1.48 |
| CCCCC(CC)COC(=O)c1ccc(C(=O)OCC(CC)CCCC)c(C(=O)OCC(CC)CCCC)c1 (stereo not given) [Tris(2-ethylhexyl) trimellitate] |  | 0.879 | 0.991 | 0.972 | 1.2 |
| O=C(O)CNCP(=O)(O)O [Glyphosate] | 0.796 | 0.874 | 0.905 | 1.07 | 2.5 |
| O=Cc1ccco1 [Furfural] |  | 1.24 | 1.36 | 1.2 | 1.45 |
| Clc1cc(Cl)c(Cl)cc1Cl [1,2,4,5-Tetrachlorobenzene] |  | 0.579 | 0.572 | 0.454 | 0.504 |
| CCC(C)c1ccc(O)cc1 (stereo not given) [4-(Butan-2-yl)phenol] |  | 1.03 | 1.04 | 0.967 | 1.21 |
| CN(C)C(=O)Nc1ccc(Cl)cc1 [Monuron] |  | 1.07 | 1.08 | 1.08 | 0.972 |
| CCOC(=O)c1ccccc1C(=O)OCC [Diethyl phthalate] |  | 0.834 | 0.893 | 0.976 | 1.05 |
| CCCCOC(=O)c1ccccc1C(=O)O [Monobutyl phthalate] | 0.968 | 0.862 | 0.73 | 1.21 | 2.17 |
| Cc1ccc(N)cc1 [4-Methylaniline] |  | 0.71 | 0.873 | 0.684 | 0.856 |
| O=C1C2(Cl)C3(Cl)C4(Cl)C(Cl)(Cl)C5(Cl)C3(Cl)C1(Cl)C5(Cl)C24Cl (stereo not given) [Kepone] |  | 1.03 | 0.982 | 1 | 1.33 |
| COc1ccc(O)c(C(C)(C)C)c1 [2-tert-Butyl-4-methoxyphenol] |  | 0.947 | 0.971 | 1.22 | 1.03 |
| C[N+]1(C)CCCCC1.[Cl-] [Mepiquat chloride] | 1.1 | 1.08 | 1.06 | 1.02 | 1.31 |
| O=S(=O)(O)C(F)(F)C(F)(F)C(F)(F)C(F)(F)C(F)(F)C(F)(F)C(F)(F)C(F)(F)F | 0.967 | 0.956 | 0.993 | 0.948 | 0.944 |
| C1CC2OC2CC1C1CO1 (stereo not given) [4-Vinyl-1-cyclohexene dioxide] |  | 0.978 | 0.971 | 0.856 | 0.459 |
| CO/N=C(/C1=NOCCO1)c1ccccc1Oc1ncnc(Oc2ccccc2Cl)c1F [Fluoxastrobin] | 0.875 | 0.941 | 1.05 | 0.383 | 1.63 |
| CC(Oc1ccc(Cl)cc1Cl)C(=O)O (stereo not given) [Dichlorprop] | 0.843 | 0.959 | 0.959 | 1.04 | 1.6 |
| CCCCC(CC)COC(=O)CCCCC(=O)OCC(CC)CCCC (stereo not given) [Di(2-ethylhexyl) adipate] |  | 1.15 | 1.09 | 1.28 | 1.76 |
| CCNc1nc(Cl)nc(NC(C)C)n1 [Atrazine] | 0.72 | 0.693 | 0.877 | 0.729 | 1.18 |
| CC(C)OC(=O)Nc1cccc(Cl)c1 [Chlorpropham] | 0.728 | 0.618 | 0.828 | 0.81 | 0.766 |
